The values that follow come from PubChem BioAssay AID504832 (National Center for Advancing Translational Sciences (NCATS), 2011).

“And” between values parts separate entries of the source, which are not always exact repeats. Identical values can stand only once. About 18,000 (5.8%) of roughly 310,000 compounds were called active. Where a call stands in place of a potency, no number is given. Roughly 22% stayed inconclusive and do not appear here. The sample holds actives, similar compounds and a random draw of the others, so the mix is not that of the screen. The call rests on the fitted dose curve; in most records, active means well fitted inhibition curve with a large enough effect; inconclusive means small, poorly fitted or top-dose-only effect, or another doubt; inactive means no such curve, though single readings can be large or run the other way. More than one record can exist for a structure, and the calls need not agree.
Potency means the concentration at half of the fitted maximal effect.

This experiment is described as follows: Primary qHTS for delayed death inhibitors of the malarial parasite plastid, 48 hour incubation. To be noted: P. falciparum luciferase growth in erythrocytes; series mostly up to 28.7 µM. The method in brief: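 A one-generation exposure of luciferase-tagged malaria parasites in RPMI 1640/Albumax erythrocyte culture, 37 C and 5% CO2. Inhibition is inferred from decreased luminescence after adding detection reagent.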
(In general: qHTS replaces the single test concentration by a dilution series.)
In the case of `COC(=O)Cc1ccc(Oc2ncc(C(F)(F)F)cc2Cl)cc1`, the Potency result was “inactive”. Same read-out and setting: with `O=[N+]([O-])c1ccccc1S(=O)(=O)Nc1cccc2cccnc12` the figure was 2.33 µM (active); with `Cc1ccc(S(=O)(=O)N2CCCCC2)cc1NC(=O)c1cccnc1`, “inactive”. For the compound `Cc1ccc(S(=O)(=O)NC(=O)c2cccc(C)c2)cc1`, the Potency result was “inactive”.

As to `O=C1CC[C@H](O)CCN1[C@H](CSc1ccc(Br)cc1)Cc1ccccc1`, the Potency entry was “inactive”. Still for that read-out and setting: with `Cc1nc(COc2cc3oc(=O)cc(C)c3cc2Cl)cs1` the entry was “inactive”. On the same count and under the same terms, with `CCN(C(=O)CSc1nnnn1-c1ccccc1OC)C1CCS(=O)(=O)C1` (stereo not given) the entry was “inactive”; with `CC(=O)O[C@H]1CC[C@@]2(C)[C@@H](CC[C@@H]3[C@@H]2CC[C@]2(C)[C@@H](C(C)(C)O)C[C@@H]32)C1`, “inactive”; with `CC(C)(C)OC(=O)Nc1ccc([C@@H](NC(=O)OC(C)(C)C)C(=O)OC(C)(C)C)cc1`, 2.08 µM (active). In the case of `Cc1cc(C)c(S(=O)(=O)c2ccc(F)cc2C)c(=O)[nH]1`, the Potency entry was “inactive”. For `Cc1cc(C)n2nc(CNS(=O)(=O)c3c(F)c(F)c(F)c(F)c3F)nc2n1`, the Potency entry was “inactive”. Same read-out and setting: with `CCOc1ccc(NC(=O)CN(C)C(=O)c2c(C)noc2C)cc1OCC` the entry was “inactive”.

In the case of `COc1cc(NS(=O)(=O)c2ccc(NC(=S)NC(=O)c3ccc(Br)cc3)cc2)ncn1`, the Potency entry was “inactive”. In the case of `COC(=O)c1cnc(Nc2cc(C)ccc2OC)c2ccccc12`, the Potency was 10.4 µM (active).

Take `CC(C)n1cnc2c(Nc3cccc(Cl)c3)nc(N(CCO)CCCO)nc21`: the Potency is 7.38 µM (active). Take `O=C(CCC1CCCCC1)Nc1cc(C(F)(F)F)ccc1N1CCOCC1`: the Potency is 11.7 µM (active). Turning to `CN(C)C(=O)c1ccc(NC(=O)c2ccccc2-c2ccccc2)cc1`, the Potency entry is “inactive”.

For the compound `COc1ccc(NS(=O)(=O)c2ccc(N3CCN(CCO)CC3)c([N+](=O)[O-])c2)cc1`, the Potency entry was “inactive”. As for `COc1cc(C(=S)N2CCOCC2)ccc1O`, the Potency result was “inactive”. Same read-out and setting: the same measure for `Cc1nn(C)c(C)c1NS(=O)(=O)c1ccc(OC(F)(F)F)cc1`: “inactive”; for `Cc1ccc(C(=O)N2CC(=O)Nc3ccc(F)cc3C2c2ccc(F)cc2)cc1` (stereo not given): “inactive”; for `Cc1nnc(SCc2ccc(C(=O)c3ccc(Cl)cc3)o2)n1-c1ccccc1`: 14.7 µM (active). Turning to `COc1ccc(C2Nc3ccccc3C(=O)N2c2ccc(Cl)cc2)cc1Cn1cc([N+](=O)[O-])cn1` (stereo not given), the Potency entry is “inactive”.

Turning to `COC(c1ccccc1)(c1ccccc1)C(Oc1nc(C)cc(C)n1)C(=O)O` (stereo not given), the Potency entry was “inactive and 11.7 µM (active)”.

As to `COc1cc(N=Cc2c(O)c3ccccc3oc2=O)c(OC)cc1Cl`, the Potency result was “inactive”.

In the case of `CSCC[C@H](NC(=O)N1CCn2c1nc1ccccc12)C(=O)NCc1ccc2c(c1)OCO2`, the Potency entry is “inactive”. Same read-out and setting: with `CN(CC(=O)NCCc1ccc(F)cc1)CC(=O)Nc1ccc(F)c(F)c1F` the entry was “inactive”. Still for that read-out and setting: with `CCCCn1c(SCC(=O)N2CCCC2=O)nc2cc(S(N)(=O)=O)ccc21` the entry was “inactive”; with `O=C(COc1coc(CN2CCN(c3ccccc3)CC2)cc1=O)N1CCc2ccccc21`, “inactive”. On the same count and under the same terms, with `COc1cc(COCC(O)CN2CCN(Cc3ccc4c(c3)OCO4)CC2)cc(OC)c1OC` (stereo not given) the entry was “inactive”; with `CN(CC(=O)Nc1cccc(F)c1)CC(=O)Nc1cccc([N+](=O)[O-])c1`, “inactive”; with `O=C(NC(=S)Nc1ccccc1N1CCCCC1)c1ccc(F)cc1`, 8.28 µM (active). With `COCCNc1cc(NCCOC)c([N+](=O)[O-])cc1[N+](=O)[O-]`, the Potency result was “inactive”. In the case of `O=C(/C=C/Nc1ccccc1OC(F)(F)F)C(F)(F)F`, the Potency result is “inactive”. `O=C(CN1C(=O)c2ccccc2S1(=O)=O)NC1CCCCC1`: the Potency entry is “inactive”.

Regarding `CC(C)(C)c1ccc(NC(=O)COC(=O)CCc2nc3ccccc3c(=O)[nH]2)cc1`, the Potency entry is “inactive”. Consider `Cc1ccc(S(=O)(=O)N(C)C)cc1NC(=O)CN1c2cccc3cccc(c23)S1(=O)=O`, for which the Potency was 13.1 µM (active). Regarding `O=C(NC1CCCCC1)c1cc([N+](=O)[O-])ccc1N1CCOCC1`, the Potency entry was “inactive”. The same measure, in the same setting: with `CC(Sc1nn(-c2ccc(Cl)cc2)c(=S)s1)C(=O)NCC1CCCO1` (stereo not given) the entry was “inactive”; with `CCOC(=O)c1sc(NC(=O)CSc2nnc(-c3ccco3)o2)c(C(=O)OCC)c1C`, “inactive”.

Turning to `Cc1c(Cl)cccc1NC(=S)NCc1ccc2c(c1)OCO2`, the Potency entry was “inactive”. On the same count and under the same terms, with `O=C(CN1C(=O)COc2ccccc21)NCCN1CCc2ccccc2C1` the entry was “inactive”; with `COc1ccccc1N(C)C(=O)c1cc(S(=O)(=O)N2CCc3ccccc32)cn1C`, 11.7 µM (active); with `COc1ccccc1N(C)S(=O)(=O)c1ccc(C(=O)NC2CCCCCC2)cc1`, “inactive”. With `O=C(Cc1ccc(Cl)c(Cl)c1)Nc1ccc(SC(F)F)cc1`, the Potency result is “inactive”. Still for that read-out and setting: the same measure for `CCN(CCn1cccn1)Cc1cn[nH]c1-c1ccc(OC)cc1F`: “inactive”; for `CC(C)c1ccc(O)c(CN2CCN(c3ccccc3)CC2)c1`: 3.29 µM (active). On the same count and under the same terms, with `COc1ccc(S(=O)(=O)N2CCC(C(=O)N3CCc4ccccc4C3)CC2)cc1OC` the entry was “inactive”; with `CN(C)c1cc[n+](Cc2ccccc2)cc1`, 0.928 µM (active). `CC(C)Oc1ccc(S(=O)(=O)N2CCOCC2)cc1NC(=O)C1CSC2(C)CCC(=O)N12` (stereo not given): the Potency was 9.28 µM (active). With `CS(=O)(=O)N1CCN=C1SCc1ccc(F)cc1`, the Potency result was “inactive”. As to `CCc1c(C)nc(SCC(=O)NC2CCCC2)[nH]c1=O`, the Potency result is “inactive”. The same measure, in the same setting: the same measure for `COc1ccc(CC(=O)Nc2nc(-c3ccc(F)c(F)c3)cs2)cc1OC`: “inactive”. Consider `O=C(Cc1cccs1)NCc1cccc(C(F)(F)F)c1`, for which the activity change, negative = inhibition is 0.71% [at 0.00184 µM] (inactive). As to `COc1ccccc1C(=O)Nc1cccc(C(=O)N2CCOCC2)c1`, the Potency result is “inactive”.

Turning to `COc1ccc(NC(=O)N2CCC(Cc3ccccc3)CC2)cc1`, the Potency entry is “inactive”. On to `CC(=O)N1CCSc2ccc(S(=O)(=O)N3CCC(C)CC3)cc21`, for which the Potency entry is “inactive”. Still for that read-out and setting: with `Cc1c(O)c(C)c2c(c1O)C(=O)C[C@@H](c1ccccc1)O2` the figure was 13.1 µM (active); with `Cc1ccc(NC(=O)COC(=O)CN2CCCCCC2=O)c(C)c1`, “inactive”; with `O=C(NCc1ccccc1)C1C(=O)N(Cc2ccccc2)C(=O)C1C1(O)CCCC1` (stereo not given), “inactive”. With `O=C(CN1C(=O)NC2(CCCCC2)C1=O)NCCc1c[nH]c2ccccc12`, the Potency result is “inactive”. On to `O=C(OCC(=O)N1CCN(C(=O)c2ccco2)CC1)c1cccc(O)c1`, for which the Potency entry was “inactive”. Turning to `Cc1cc(=O)oc2c1ccc1ccccc12`, the Potency result was “inactive”. Take `COc1ccccc1N1CCN(S(=O)(=O)c2ccc(Cl)cc2)CC1`: the activity change, negative = inhibition is 1.21% [at 0.00184 µM] (inactive). In the case of `O=C(NCCC1CCCCN1S(=O)(=O)c1cccs1)C(=O)Nc1ccc(F)cc1F` (stereo not given), the Potency entry is “inactive”. Still for that read-out and setting: the same measure for `CCc1ccc(Oc2coc3cc(O)ccc3c2=O)cc1`: “inactive”; for `O=C(NCc1cccs1)C1CCN(S(=O)(=O)c2ccc(Cl)cc2)CC1`: 1.85 µM (active). For the compound `COc1ccc(/C=C/C(=O)OCC(=O)Nc2cccc(Oc3ccccc3)c2)c(OC)c1`, the Potency entry is “inactive”. The same measure, in the same setting: the same measure for `CSc1ccccc1-c1nnc(-c2ccc(Cl)cc2)o1`: “inactive”; for `CC1CCCCC1NC(=O)COC(=O)Cc1ccc(Cl)cc1` (stereo not given): “inactive”.

With `O=C(NCc1ccco1)/C(=C/c1cccc([N+](=O)[O-])c1)NC(=O)c1ccco1`, the Potency result is “inactive”. On to `CCOC(=O)N1CCN(S(=O)(=O)N2CCCC(C(=O)NCCCN3CCC(C)CC3)C2)CC1` (stereo not given), for which the Potency entry was “inactive”. Take `O=C(Nc1c2c(nc3ccccc13)CCCC2)c1ccccc1Br`: the Potency result was “inactive”. Still for that read-out and setting: with `Cc1ccc(CC(=O)Nc2ccc(S(=O)(=O)N3CCOCC3)cc2)cc1C` the figure was 9.28 µM (active). Consider `CC(C)C(c1nnnn1C1CCCCC1)N1CCN(C(=O)c2ccco2)CC1` (stereo not given), for which the Potency result was “inactive”. On the same count and under the same terms, with `COc1cccc(NC(=O)NCc2ccc(F)cc2)c1` the entry was “inactive”. Same read-out and setting: with `O=C(NNC(=O)c1csc(-c2cccnc2)n1)Nc1ccc(Cl)cc1` the figure was 8.28 µM (active); with `CCc1ccc(OCC(=O)N(Cc2ccccc2)C2CCS(=O)(=O)C2)cc1` (stereo not given), “inactive”; with `COc1ccc(S(=O)(=O)N2CCOCC2)cc1NC(=O)CSc1cc(C)ccc1C`, “inactive”. On the same count and under the same terms, with `COc1ccc(S(=O)(=O)Nc2cc(C)on2)cc1NC(C)=O` the entry was “inactive”; with `COCCn1c(C)cc(C(=O)COC(=O)CNC(=O)c2ccco2)c1C`, “inactive”. Take `CC(C)c1ccc(/C=C/C(=O)NCCCN2CCOCC2)cc1`: the Potency result was “inactive”. `Nc1nc(SCC(=O)Nc2ccc(Cl)cc2C(F)(F)F)n[nH]1`: the Potency entry is “inactive”. As to `CCN1C(=O)[C@@H]2[C@@H](c3ccc(-c4ccccc4)cc3)N3CCCC[C@@]3(C(=O)OC)[C@@H]2C1=O`, the Potency was 9.28 µM (active).

In the case of `Cc1cc(Br)ccc1NC(=O)CN(C)C(=O)CN1C(=O)NC2(CCCC2)C1=O`, the Potency result is “inactive”. On the same count and under the same terms, with `N#CCCN(C(=O)COC(=O)c1ccc(S(=O)(=O)N2CCCCCC2)cc1)c1ccccc1` the entry was “inactive”; with `O=C(Nc1ccccc1)N1CCN(C(=O)Nc2ccccc2)CC1`, “inactive”; with `O=C(c1cc(-c2ccc(Cl)cc2)on1)N1CCN(c2ccccc2)CC1`, “inactive”. Turning to `Cc1ccc(NC(=O)CCCNC(=O)c2ccc(Cl)cc2)cc1S(=O)(=O)N1CCCCC1`, the Potency result is “inactive”. The same measure, in the same setting: with `NC(=O)c1c(NC(=O)c2ccccc2)sc2c1CCCC2` the entry was “inactive”; with `C/C(=N\NC(=O)Cc1ccc(F)cc1)c1ccc(F)cc1`, “inactive”; with `CCOC(=O)c1cc(-c2ccccc2C)n(Cc2cc(C)no2)n1`, “inactive”. In the case of `COc1ccc(-n2cc(CN(C)Cc3n[nH]c(=O)[nH]3)c(-c3cccc(F)c3)n2)cc1`, the Potency entry is “inactive”. In the case of `COc1ccc(C(=O)OCC(=O)c2ccc(C)c(S(=O)(=O)N3CCOCC3)c2)cc1OC`, the Potency entry is “inactive”. Same read-out and setting: the same measure for `COc1cccc(C(=O)NNC(=O)c2cccc(F)c2)c1`: “inactive”; for `CN1CCN(CCCNC(=O)c2ccc(/C=C3\Oc4ccccc4N(Cc4ccc(Cl)cc4)C3=O)cc2)CC1`: 1.65 µM (active). Take `COc1ccccc1N1CC(C(=O)Nc2nnc(SCC(=O)NC(C)C)s2)CC1=O` (stereo not given): the Potency result was “inactive”. In the case of `COc1cc([N+](=O)[O-])cc([N+](=O)[O-])c1NC(=O)N1CCOCC1`, the Potency result is “inactive”. As to `CCOC(=O)/C(C#N)=C/c1ccc(N2CCN(Cc3ccccc3)CC2)cc1`, the Potency entry is “inactive”. Consider `COc1ccc(NC(=O)NNC(=O)COc2cc(C)c(Cl)c(C)c2)c(OC)c1`, for which the Potency result was “inactive”.
